# Data from the supplement of paper PMC10849652.
# Of roughly 8,800 targets only a part is listed; those with a hit were picked by preference. About 0.5% of all pairs of compound and target were hits. Unmarked numbers belong to inactive results.
# Legend:
# Assay in all cases: log2 fold change, soluble protein after heating vs DMSO (PISA); higher = thermal stabilisation; K562 lysate, 10 uM; active = over 0.2 and 3.5 SD of the protein, either way, in both replicates (recomputed)
# [1] = compound: CN1CC[C@H](c2c(O)cc(O)c3c(=O)cc(-c4ccccc4Cl)oc23)[C@H](O)C1 [alvocidib]
# Method in brief: (§1)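 To prepare the extract, K562 pellets were dounce-homogenised in PBS pH 7.4 with 1 mM MgCl2, giving crude material at 1 mg/mL protein. This was treated with 10 μM compound for 30 min, then heated in aliquots for 3 min over 48°C-58°C before pooling and addition of NP-40 to 0.5% at 4°C. Centrifugation at 21,000xg for 90 min left soluble protein in the supernatant, which TMTpro 16plex LC-MS/MS quantified with equalised channel sums. Results are log-two fold changes in thermal stability compared with solvent controls, from duplicates.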
# [2] = compound: CN1CCc2c(c3ccccc3n2Cc2ccc(C(=O)NO)cc2)C1 [Tubastatin A]
# Method in brief: as §1
# [3] = compound: CNC(=O)C1=CC=CC=C1NC2=NC(=NC=C2Cl)NC3=C(C=C(C=C3)N4CCOCC4)OC
# Method in brief: as §1
# [4] = compound: CNC(=O)c1ccc(Nc2ncc(C(F)(F)F)c(NCc3nccnc3N(C)S(C)(=O)=O)n2)cc1 [defactinib]
# Method in brief: as §1
# [5] = compound: CNc1nc(-c2ccc3c(N)n[nH]c3c2)cc(N2C[C@@H](C(=O)NC3CCCCC3)CC[C@H]2C)n1
# Method in brief: as §1
# [6] = compound: COC(=O)N[C@@H](C)CNc1nccc(-c2cn(C(C)C)nc2-c2cc(Cl)cc(NS(C)(=O)=O)c2F)n1 [encorafenib]
# Method in brief: as §1
# [7] = compound: COC(=O)[C@H](CCSC)NC(=O)C1=C(C=C(C=C1)NC[C@H](CS)N)C2=CC=CC=C2
# Method in brief: as §1
# [8] = compound: COc1cc2nc(-c3cc(F)ccc3O)nc(N[C@@H]3CNC[C@H]3C(C)(C)O)c2cc1OC
# Method in brief: as §1
# [9] = compound: CS(=O)(=O)CCNCc1ccc(-c2ccc3ncnc(Nc4ccc(OCc5cccc(F)c5)c(Cl)c4)c3c2)o1 [lapatinib]
# Method in brief: as §1
# [10] = compound: CS(=O)(=O)N1CCN(Cc2cc3nc(-c4cccc5[nH]ncc45)nc(N4CCOCC4)c3s2)CC1 [pictilisib]
# Method in brief: as §1
# [11] = compound: C[C@@H](Oc1cc(-c2cnn(C3CCNCC3)c2)cnc1N)c1c(Cl)ccc(F)c1Cl [crizotinib]
# Method in brief: as §1
# [12] = compound: C[C@H](C1=CC=C(C=C1)C(=O)NC2=C3C=CNC3=NC=C2)N
# Method in brief: as §1
# [13] = compound: C[C@H](Nc1ncnc2nc[nH]c12)c1cc2cccc(Cl)c2c(=O)n1-c1ccccc1 [duvelisib]
# Method in brief: as §1
# [14] = compound: Cc1cc(Nc2cc(CN3CCOCC3)c3nc(C)c(Cc4ccc(Cl)cc4F)n3n2)n[nH]1 [gandotinib]
# Method in brief: as §1
# [15] = compound: Cc1cc(Nc2cc(N3CCN(C)CC3)nc(Sc3ccc(NC(=O)C4CC4)cc3)n2)n[nH]1 [tozasertib]
# Method in brief: as §1
# [16] = compound: Cc1ccc(-n2nc(C(C)(C)C)cc2NC(=O)Nc2ccc(OCCN3CCOCC3)c3ccccc23)cc1 [doramapimod]
# Method in brief: as §1
# [17] = compound: Cc1ccc(NC(=O)c2ccc(CN3CC[C@H](N(C)C)C3)c(C(F)(F)F)c2)cc1Nc1nccc(-c2cncnc2)n1 [bafetinib]
# Method in brief: as §1
# [18] = compound: Cc1cccc(CC(=O)N2CCc3c2ccc(-c2cn(C)c4ncnc(N)c24)c3F)n1
# Method in brief: as §1
# [19] = compound: COc1cc(Nc2ncc3c(n2)-c2ccc(Cl)cc2C(c2c(F)cccc2OC)=NC3)ccc1C(=O)O [alisertib]
# Method in brief: as §1
# [20] = compound: COc1cc2ncnc(Nc3ccc(F)c(Cl)c3)c2cc1OCCCN1CCOCC1 [gefitinib]
# Method in brief: as §1
# Sequence of UniProt P53671 (P53671 whole entry, looked up): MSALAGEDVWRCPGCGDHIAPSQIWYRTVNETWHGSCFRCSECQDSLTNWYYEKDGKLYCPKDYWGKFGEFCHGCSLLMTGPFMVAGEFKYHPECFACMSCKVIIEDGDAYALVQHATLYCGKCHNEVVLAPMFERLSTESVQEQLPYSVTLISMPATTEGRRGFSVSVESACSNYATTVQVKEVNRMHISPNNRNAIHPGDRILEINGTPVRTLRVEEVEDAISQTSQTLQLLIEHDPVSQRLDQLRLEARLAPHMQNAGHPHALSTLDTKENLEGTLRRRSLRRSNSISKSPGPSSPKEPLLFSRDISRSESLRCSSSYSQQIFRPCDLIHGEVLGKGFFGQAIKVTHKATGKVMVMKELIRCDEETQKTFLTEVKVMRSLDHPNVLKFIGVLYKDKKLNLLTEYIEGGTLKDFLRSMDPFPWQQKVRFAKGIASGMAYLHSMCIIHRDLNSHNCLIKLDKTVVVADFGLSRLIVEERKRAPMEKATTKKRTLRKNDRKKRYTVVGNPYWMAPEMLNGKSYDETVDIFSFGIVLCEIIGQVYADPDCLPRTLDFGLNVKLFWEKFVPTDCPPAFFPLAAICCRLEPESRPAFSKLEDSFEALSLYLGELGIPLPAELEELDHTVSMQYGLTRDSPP
# Sequence of UniProt P01116 (P01116 whole entry, looked up): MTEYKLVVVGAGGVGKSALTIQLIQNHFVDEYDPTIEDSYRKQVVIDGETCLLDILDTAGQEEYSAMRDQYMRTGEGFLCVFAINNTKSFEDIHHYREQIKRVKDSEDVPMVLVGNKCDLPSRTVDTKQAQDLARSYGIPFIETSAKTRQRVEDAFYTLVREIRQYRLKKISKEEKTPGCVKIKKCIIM
# Sequence of UniProt Q00987 (Q00987 whole entry, looked up): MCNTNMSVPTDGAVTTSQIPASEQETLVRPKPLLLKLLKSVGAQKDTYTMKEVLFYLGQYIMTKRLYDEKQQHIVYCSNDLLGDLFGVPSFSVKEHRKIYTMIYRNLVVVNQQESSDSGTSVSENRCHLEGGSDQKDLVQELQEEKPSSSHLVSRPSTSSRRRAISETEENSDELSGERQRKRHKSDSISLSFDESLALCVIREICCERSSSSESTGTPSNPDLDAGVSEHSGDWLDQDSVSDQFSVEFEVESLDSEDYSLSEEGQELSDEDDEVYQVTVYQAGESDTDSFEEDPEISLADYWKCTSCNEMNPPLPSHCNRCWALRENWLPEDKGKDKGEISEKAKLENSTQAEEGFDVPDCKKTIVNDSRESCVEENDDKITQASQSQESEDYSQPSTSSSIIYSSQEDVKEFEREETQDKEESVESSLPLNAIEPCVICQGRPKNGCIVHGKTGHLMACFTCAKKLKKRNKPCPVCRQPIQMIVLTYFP
# Sequence of UniProt Q5SRI9 (Q5SRI9 whole entry, looked up): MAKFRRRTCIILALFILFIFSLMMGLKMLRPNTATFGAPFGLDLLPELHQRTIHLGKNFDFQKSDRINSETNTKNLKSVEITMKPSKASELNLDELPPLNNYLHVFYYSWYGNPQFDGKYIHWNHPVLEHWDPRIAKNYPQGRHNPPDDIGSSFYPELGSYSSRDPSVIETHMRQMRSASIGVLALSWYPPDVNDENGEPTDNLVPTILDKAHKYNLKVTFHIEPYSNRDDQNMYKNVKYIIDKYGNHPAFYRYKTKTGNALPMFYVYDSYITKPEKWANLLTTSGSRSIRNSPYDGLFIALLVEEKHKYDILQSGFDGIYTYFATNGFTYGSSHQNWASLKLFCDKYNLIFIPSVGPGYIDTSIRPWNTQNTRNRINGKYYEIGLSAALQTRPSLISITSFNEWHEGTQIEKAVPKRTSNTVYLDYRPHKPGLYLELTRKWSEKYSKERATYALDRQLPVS
# Sequence of UniProt Q9Y4K4 (Q9Y4K4 whole entry, looked up): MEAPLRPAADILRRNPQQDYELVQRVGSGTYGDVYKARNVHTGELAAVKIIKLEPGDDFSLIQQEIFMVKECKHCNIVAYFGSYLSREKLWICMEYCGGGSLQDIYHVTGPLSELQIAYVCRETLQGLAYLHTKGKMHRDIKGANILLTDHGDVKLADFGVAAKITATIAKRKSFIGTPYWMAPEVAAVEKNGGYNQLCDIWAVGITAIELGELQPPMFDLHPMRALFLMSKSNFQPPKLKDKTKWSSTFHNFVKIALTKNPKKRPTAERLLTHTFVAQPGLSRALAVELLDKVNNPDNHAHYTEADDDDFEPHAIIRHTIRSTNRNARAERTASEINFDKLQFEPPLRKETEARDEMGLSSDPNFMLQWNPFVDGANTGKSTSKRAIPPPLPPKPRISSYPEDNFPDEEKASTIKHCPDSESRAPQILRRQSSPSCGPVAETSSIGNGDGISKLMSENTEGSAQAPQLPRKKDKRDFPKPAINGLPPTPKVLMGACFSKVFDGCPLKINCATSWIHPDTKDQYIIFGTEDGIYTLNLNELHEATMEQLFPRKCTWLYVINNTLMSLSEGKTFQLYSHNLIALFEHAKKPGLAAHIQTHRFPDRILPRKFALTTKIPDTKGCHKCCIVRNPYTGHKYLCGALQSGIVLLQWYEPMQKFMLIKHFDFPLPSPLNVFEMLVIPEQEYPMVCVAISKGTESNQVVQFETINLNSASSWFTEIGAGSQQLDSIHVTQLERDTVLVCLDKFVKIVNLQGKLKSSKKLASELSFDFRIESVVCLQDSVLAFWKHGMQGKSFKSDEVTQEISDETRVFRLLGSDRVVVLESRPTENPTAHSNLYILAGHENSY
# Sequence of UniProt Q8N4C8 (Q8N4C8 whole entry, looked up): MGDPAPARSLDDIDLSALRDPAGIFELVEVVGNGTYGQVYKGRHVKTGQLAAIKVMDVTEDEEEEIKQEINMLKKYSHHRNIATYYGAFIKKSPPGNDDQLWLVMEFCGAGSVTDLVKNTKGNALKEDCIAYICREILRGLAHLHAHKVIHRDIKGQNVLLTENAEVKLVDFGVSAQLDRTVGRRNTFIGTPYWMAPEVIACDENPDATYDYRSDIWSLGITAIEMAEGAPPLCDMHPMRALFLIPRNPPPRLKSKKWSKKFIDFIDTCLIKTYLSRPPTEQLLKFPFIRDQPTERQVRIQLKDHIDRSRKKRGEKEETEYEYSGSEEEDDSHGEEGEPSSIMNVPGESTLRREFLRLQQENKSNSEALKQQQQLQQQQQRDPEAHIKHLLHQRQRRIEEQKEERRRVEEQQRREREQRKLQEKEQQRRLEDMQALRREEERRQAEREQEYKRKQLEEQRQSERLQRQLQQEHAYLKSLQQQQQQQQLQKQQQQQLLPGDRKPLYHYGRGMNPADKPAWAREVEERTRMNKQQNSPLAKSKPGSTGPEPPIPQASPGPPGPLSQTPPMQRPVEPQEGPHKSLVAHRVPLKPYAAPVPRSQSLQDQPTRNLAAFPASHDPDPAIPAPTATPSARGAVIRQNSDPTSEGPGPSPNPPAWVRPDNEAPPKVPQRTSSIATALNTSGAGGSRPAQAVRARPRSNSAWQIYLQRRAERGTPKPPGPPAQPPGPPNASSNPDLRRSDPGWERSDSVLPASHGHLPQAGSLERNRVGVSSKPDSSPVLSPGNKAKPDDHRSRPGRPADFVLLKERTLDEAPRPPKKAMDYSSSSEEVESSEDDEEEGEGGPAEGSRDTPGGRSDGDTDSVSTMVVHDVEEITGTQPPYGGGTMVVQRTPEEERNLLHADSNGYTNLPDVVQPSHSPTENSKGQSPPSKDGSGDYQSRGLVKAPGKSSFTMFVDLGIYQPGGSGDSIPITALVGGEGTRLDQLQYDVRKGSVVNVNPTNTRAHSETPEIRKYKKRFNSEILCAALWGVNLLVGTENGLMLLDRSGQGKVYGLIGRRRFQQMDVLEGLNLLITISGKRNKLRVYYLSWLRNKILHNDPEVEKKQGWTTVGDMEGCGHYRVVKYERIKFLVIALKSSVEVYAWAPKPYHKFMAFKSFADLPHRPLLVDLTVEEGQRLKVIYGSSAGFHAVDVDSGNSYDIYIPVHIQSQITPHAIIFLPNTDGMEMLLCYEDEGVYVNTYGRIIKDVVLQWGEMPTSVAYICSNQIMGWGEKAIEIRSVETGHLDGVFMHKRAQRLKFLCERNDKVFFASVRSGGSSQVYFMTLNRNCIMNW
# Sequence of UniProt O14782 (O14782 whole entry, looked up): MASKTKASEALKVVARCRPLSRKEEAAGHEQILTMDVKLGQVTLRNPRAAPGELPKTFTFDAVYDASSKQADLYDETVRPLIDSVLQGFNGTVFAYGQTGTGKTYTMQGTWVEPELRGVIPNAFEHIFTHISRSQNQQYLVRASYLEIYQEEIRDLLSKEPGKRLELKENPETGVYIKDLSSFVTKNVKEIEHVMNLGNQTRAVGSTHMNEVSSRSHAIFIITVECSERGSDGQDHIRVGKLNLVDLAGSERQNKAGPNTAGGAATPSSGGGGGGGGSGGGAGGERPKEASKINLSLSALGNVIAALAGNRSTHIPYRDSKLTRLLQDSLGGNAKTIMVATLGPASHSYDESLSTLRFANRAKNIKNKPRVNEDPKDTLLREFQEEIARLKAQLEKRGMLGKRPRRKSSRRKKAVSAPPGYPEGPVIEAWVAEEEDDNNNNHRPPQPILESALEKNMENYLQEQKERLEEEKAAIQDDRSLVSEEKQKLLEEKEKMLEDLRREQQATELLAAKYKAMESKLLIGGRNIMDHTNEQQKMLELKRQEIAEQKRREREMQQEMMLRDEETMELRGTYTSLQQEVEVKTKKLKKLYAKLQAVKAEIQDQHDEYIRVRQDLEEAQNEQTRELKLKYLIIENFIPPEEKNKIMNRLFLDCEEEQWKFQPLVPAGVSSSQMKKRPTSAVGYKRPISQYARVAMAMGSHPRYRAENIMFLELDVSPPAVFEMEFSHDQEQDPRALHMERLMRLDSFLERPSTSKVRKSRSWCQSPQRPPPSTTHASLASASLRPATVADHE
Target,log2 fold change [1],log2 fold change [2],log2 fold change [3],log2 fold change [4],log2 fold change [5],log2 fold change [6],log2 fold change [7],log2 fold change [8],log2 fold change [9],log2 fold change [10],log2 fold change [11],log2 fold change [12],log2 fold change [13],log2 fold change [14],log2 fold change [15],log2 fold change [16],log2 fold change [17],log2 fold change [18],log2 fold change [19],log2 fold change [20]
MANEA (UniProt Q5SRI9),-0.078,-0.08,-0.016,0.062,-0.09,0.028,-0.07,0.041,-0.01,0.008,-0.023,-0.464 (active),0.036,0.365 (active),0.035,0.034,0.007,0.278,,
MAP4K5 (UniProt Q9Y4K4),0.045,-0.021,0.068,0.125,-0.006,0.009,-0.191,0.189,-0.035,0.044,,0.013,-0.021,0.055,0.152,-0.04,-0.046,0.112,-0.027,0.086
KIF26A (UniProt Q9ULI4),0.022,0.566 (active),-0.149,-0.105,-0.021,-0.052,0.035,,,0.039,0.013,-0.065,-0.017,0.003,0.086,-0.002,-0.055,0.002,0.004,0.056
LIMK2 isoform 3 (UniProt P53671),-0.002,0.02,0.068,-0.026,0.102,0.204,-0.189,0.033,0.029,0.112,-0.138,0.626 (active),-0.035,-0.144,0.01,0.109,-0.108,-0.037,0.031,-0.141
LYN isoform 2 (UniProt P07948),0.138,-0.153,0.175,,0.014,-0.063,0.301,,,,0.049,0.026,-0.357,0.891 (active),0.126,-0.076,,-0.006,0.229,0.054
MED25 isoform 3 (UniProt Q71SY5),0,0.056,-0.033,,-0.022,-0.123,0.005,0.01,0.018,-0.05,-0.05,0.053,0.063,-0.095,-0.109,-0.042,-0.023,-0.052,0.125,-0.029
KRAS (UniProt P01116),-0.071,0.059,-0.048,-0.01,-0.005,0.01,0.043,-0.042,0.019,,0.017,-0.078,0.001,0.044,-0.013,0.006,,0.145,-0.016,0.139
KMT2A isoform 3 (UniProt Q03164),-0.073,0.011,-0.07,-0.054,-0.069,-0.118,-0.037,0.061,-0.07,-0.102,-0.033,0.091,0.013,0.013,0.148,0.026,-0.41,0.069,-0.371,-0.172
KIF3C (UniProt O14782),0.033,-0.018,-0.01,0.157,0.058,0.101,0.024,0.07,-0.172,,-0.177,-0.119,0,-0.002,-0.394,-0.031,,0.152,0.247,-0.029
MAP2K1 (UniProt Q02750),0.06,-0.011,0.066,0.013,0.028,-0.07,-0.063,0.021,-0.065,-0.009,0.001,0.204,-0.021,-0.042,0.152,-0.002,-0.027,-0.047,-0.036,0.029
KRI1 (UniProt Q8N9T8),0.017,-0.113,0.016,0.019,-0.012,0.038,0.009,,,-0.072,-0.057,0.011,0.036,-0.022,0.014,0.023,0.009,0.045,0.042,-0.106
MARF1 (UniProt Q9Y4F3),-0.024,-0.194,0.024,-0.157,-0.021,0.053,0.086,,,-0.212,-0.021,0.035,-0.002,-0.1,-0.032,-0.004,-0.012,0.095,-0.056,0.02
MAP4 (UniProt P27816),-0.023,0.043,0.016,-0.02,0.037,-0.024,-0.031,0.014,-0.002,0.012,0.013,-0.032,-0.004,0.058,-0.014,-0.044,0.018,-0.007,-0.007,-0.02
MRPL30 isoform 2 (UniProt Q8TCC3),0.419 (active),0.034,-0.003,,-0.002,-0.049,-0.034,-0.003,0.03,-0.029,-0.094,0.746 (active),0.068,-0.373 (active),0.158,0.013,0.043,-0.458 (active),-0.033,-0.013
MDM2 isoform 11 (UniProt Q00987),-0.127,0.15,0.041,0.158,,,,,,-0.003,0.014,-0.004,,0.044,,0.009,0.054,-0.158,,
MINK1 (UniProt Q8N4C8),-0.049,-0.137,0.055,0.025,0.109,-0.133,0.022,-0.003,-0.084,-0.02,-0.149,0.271,0.026,-0.102,0.014,0.24,-0.158,0.249,0.051,
